Records with an inconclusive call do not appear. Active and inactive are the calls of the source. Unless noted, calls follow the shape of the dose curve; as a rule, active = well fitted curve in either direction with a large enough effect (not every such curve was filed as active); inconclusive = small, poorly fitted or top-dose-only effect, or another doubt; inactive = flat fitted curve, though single readings scatter.
How the values were obtained:
[1] = target: Lysosomal acid glucosylceramidase (Homo sapiens) (UniProt P04062); test: Glucocerebrosidase-p2 (AID 348; in the data active = potency below about 10 µM; also: potency is read from the fitted curve at half-maximal effect); settings: purified GBA, blue fluorogenic substrate, 40 min
Sequence of Lysosomal acid glucosylceramidase (Homo sapiens) (P04062 whole entry, looked up): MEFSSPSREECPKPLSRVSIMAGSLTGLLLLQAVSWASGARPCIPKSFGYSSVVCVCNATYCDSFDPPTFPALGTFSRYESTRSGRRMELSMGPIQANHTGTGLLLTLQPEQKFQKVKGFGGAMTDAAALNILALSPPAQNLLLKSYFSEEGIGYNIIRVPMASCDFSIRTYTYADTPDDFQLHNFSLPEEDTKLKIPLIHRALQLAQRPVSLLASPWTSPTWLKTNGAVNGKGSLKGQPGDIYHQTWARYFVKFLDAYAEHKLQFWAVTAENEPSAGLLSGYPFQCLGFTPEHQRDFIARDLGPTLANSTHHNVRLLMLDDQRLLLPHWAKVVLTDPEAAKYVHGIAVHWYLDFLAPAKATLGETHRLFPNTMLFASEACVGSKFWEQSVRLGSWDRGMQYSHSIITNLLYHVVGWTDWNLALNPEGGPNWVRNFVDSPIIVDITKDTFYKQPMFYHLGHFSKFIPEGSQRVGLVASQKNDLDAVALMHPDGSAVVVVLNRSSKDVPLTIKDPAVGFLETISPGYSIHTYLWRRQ
In short: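 Normal human glucocerebrosidase (0.2 nM) with blue fluorogenic substrate (80 uM final) in citrate/phosphate pH 5.9 with 10mM sodium taurocholate, 0.01% tween-20; 40 min RT, NaOH/glycine stop; fluorescence Ex 365/Em 440; AC50 from a titration from 0.6 nM upwards.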

[2] = target: Cytochrome P450 1A2 (Homo sapiens) (UniProt P05177); test: p450-cyp1a2 (AID 410; calls by dose curve; also: potency is read from the fitted curve at half-maximal effect); settings: recombinant CYP1A2, luciferin-ME demethylation, luminescence; series mostly up to 57 µM
Sequence of Cytochrome P450 1A2 (Homo sapiens) (P05177 whole entry, looked up): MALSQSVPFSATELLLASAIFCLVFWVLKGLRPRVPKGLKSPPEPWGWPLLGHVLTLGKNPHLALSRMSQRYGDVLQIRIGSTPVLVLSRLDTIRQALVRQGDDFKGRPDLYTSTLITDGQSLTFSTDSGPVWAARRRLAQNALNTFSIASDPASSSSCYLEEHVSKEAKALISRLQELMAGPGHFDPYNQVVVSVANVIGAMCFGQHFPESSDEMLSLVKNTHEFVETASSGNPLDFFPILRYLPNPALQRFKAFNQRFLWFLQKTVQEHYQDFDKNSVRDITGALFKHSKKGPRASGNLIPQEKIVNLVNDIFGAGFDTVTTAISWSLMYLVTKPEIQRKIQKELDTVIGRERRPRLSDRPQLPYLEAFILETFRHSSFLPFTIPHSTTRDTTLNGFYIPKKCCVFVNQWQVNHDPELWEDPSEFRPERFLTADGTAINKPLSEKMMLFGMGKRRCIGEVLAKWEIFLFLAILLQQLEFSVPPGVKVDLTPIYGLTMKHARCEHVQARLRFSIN
In short: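 20nM CYP1A2, 100uM Luciferin-ME (=Km), 100mM KPO4; cpd 10 min RT; +NADPH regen, 60 min RT; stop/detect 20 min; luminescence. Normalized to furafylline 57 uM = full inhibition.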

[3] = NFAT Signaling Pathway (AID 444); settings: Jurkat NFAT-bla M1, carbachol, beta-lactamase ratio, 5 h; at 7.69 µM (top of the series) unless noted;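 also: carbachol stimulus at about its EC50 of 1 µM final; % is scaled to controls: 0 for no effect and ±100 for the full control effect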
In short: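 Jurkat cells carrying an NFAT-driven β-lactamase reporter and co-transfected muscarinic M1 receptor were treated with compound plus carbachol (1 uM final, an EC50 level) for 5 h at 37 °C. CCF4 loading followed for 1 h at RT; 460/530 nm ratio gave %activity.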

[4] = Stat Signaling Pathway (AID 446); settings: ME-180 (cervical carcinoma) SIE beta-lactamase reporter, IL-6 stimulated, 5 h; series mostly up to 7.69 µM;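 also: ME-180 cervical cancer cells given 40 pM IL-6 alongside compound; SIE-controlled beta-lactamase reporter measured as 460/530 nm FRET emission ratio; % is scaled to controls: 0 for no effect and ±100 for the full control effect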
In short: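 FRET read-out (405 nm excitation, 460/530 nm emission) of a beta-lactamase reporter under a STAT-inducible element in ME-180 cervical carcinoma cells. Cells with compound receive 40 pM IL-6 for 5 h. Values are normalised to AC90 stimulation and AC90 JAK-inhibitor controls.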

[5] = target: Glucocorticoid receptor (Homo sapiens) (UniProt P04150); test: GR-EFC Redistribution (AID 451; calls by dose curve; also: potency is read from the fitted curve at half-maximal effect); settings: CHO-K1 GR-EFC translocation, beta-gal luminescence, 2 h
Sequence of Glucocorticoid receptor (Homo sapiens) (P04150 whole entry, looked up, the tested form may be a part): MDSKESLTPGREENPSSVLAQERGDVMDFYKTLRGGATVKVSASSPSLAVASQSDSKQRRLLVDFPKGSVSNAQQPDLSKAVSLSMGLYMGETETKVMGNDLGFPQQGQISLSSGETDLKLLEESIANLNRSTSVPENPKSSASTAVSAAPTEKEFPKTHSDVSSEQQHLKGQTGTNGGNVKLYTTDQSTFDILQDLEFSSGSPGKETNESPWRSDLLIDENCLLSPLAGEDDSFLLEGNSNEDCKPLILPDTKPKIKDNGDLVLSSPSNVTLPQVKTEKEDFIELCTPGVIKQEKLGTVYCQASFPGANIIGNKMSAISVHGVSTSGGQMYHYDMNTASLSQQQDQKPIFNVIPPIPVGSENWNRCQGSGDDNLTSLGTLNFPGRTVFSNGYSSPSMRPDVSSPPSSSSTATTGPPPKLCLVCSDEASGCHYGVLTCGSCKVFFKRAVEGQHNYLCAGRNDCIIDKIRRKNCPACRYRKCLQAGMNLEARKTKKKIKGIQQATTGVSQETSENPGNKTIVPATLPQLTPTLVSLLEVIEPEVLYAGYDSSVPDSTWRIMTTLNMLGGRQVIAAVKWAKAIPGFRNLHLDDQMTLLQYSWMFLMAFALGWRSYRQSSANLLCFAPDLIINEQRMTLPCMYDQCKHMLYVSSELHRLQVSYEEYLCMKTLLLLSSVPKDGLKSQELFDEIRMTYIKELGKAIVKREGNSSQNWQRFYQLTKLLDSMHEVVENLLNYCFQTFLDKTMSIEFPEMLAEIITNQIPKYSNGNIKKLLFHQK
In short: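 CHO-K1 cells stably expressing nuclear-localized β-gal enzyme acceptor and GR fused C-terminally to the enzyme donor fragment; ligand-driven nuclear translocation restores β-gal by complementation. Compounds titrated up to 46 uM final, 2 h at 37 °C; luminescence read.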

[6] = target: Mitogen-activated protein kinase 10 (Mus musculus) (UniProt Q61831); test: JNK3 AlphaScreen Assay (AID 530); settings: JNK3 lysate, c-Jun phosphorylation; series mostly up to 57.1 µM;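 also: kinase came from lysate of stimulated human HepG2 cells; signal reports phosphorylation of biotinylated GST-cJun 1-79 at Ser73 with 10 µM ATP; % is scaled to controls: 0 for no effect and ±100 for the full control effect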
In short: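 Biotinylated GST-cJun(1-79) served as substrate for JNK3 in HepG2 lysates stimulated with IL-1beta and TNF-alpha. ATP was 10 uM final, pH 7.6. Ser73 phosphorylation was quantified by AlphaScreen (680 nm excitation).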

[7] = target: Ubiquitin carboxyl-terminal hydrolase 1 (Homo sapiens) (UniProt O94782); test: Inhibitors of USP1/UAF1: Pilot qHTS (AID 504865; active = well fitted curve in the direction sought with a large enough effect; an effect the other way counts as inactive or inconclusive;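 also: rhodamine fluorescence freed from ubiquitin-rhodamine substrate followed over time; top concentration of the series differs between compounds; % is scaled to controls: 0 for no effect and ±100 for the full control effect; nearly all actives have a fitted effect of over 35% in size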); settings: purified USP1/UAF1, Ub-rhodamine cleavage fluorescence; series mostly up to 54.9 µM
Sequence of Ubiquitin carboxyl-terminal hydrolase 1 (Homo sapiens) (O94782 whole entry, looked up): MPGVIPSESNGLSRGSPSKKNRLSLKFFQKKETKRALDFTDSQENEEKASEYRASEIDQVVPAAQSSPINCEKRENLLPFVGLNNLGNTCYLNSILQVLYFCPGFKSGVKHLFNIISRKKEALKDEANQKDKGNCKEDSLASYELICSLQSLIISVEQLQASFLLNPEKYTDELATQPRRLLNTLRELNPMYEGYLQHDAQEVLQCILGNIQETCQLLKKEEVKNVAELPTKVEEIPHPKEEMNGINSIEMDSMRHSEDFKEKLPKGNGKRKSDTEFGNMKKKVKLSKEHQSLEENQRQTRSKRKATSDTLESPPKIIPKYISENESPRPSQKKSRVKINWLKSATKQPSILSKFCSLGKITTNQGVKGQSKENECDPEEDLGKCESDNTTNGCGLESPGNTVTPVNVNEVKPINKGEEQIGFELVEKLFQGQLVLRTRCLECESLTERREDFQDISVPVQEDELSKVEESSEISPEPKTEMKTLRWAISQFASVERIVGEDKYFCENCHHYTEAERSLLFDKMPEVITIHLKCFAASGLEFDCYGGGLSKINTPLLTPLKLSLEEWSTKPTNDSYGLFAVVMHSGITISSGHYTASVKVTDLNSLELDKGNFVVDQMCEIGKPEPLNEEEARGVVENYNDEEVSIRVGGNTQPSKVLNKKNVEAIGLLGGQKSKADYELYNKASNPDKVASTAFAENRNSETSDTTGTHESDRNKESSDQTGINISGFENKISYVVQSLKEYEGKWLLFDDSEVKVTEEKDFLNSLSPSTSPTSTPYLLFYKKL
In short: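 USP1/UAF1 complex at 1 nM preincubated 15 min at room temperature with compound, then Ub-Rho substrate added at 150 nM final. Fluorescence (480/540 nm) read kinetically in 50 mM HEPES pH 7.8, 0.5 mM EDTA, 1 mM TCEP, 0.1 mg/ml BSA, 0.01% Tween-20.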

[8] = target: Glucocorticoid receptor (Homo sapiens) (UniProt P04150); test: GR-GFP Redistribution (AID 450;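 active = compounds whose dose series gives a full or clear partial fitted curve of increased nuclear translocation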; also: potency is read from the fitted curve at half-maximal effect); settings: U2OS GR-GFP nuclear translocation, laser cytometry, 2 h
[9] = Viability counterscreen for antagonist of constitutive androstane receptor (CAR) against the NCATS DSHEA and TCM libraries (AID 1794837; active = well fitted curve in the direction sought with a large enough effect; an effect the other way counts as inactive or inconclusive;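 also: compound exposure lasted 24 h before viability reading; 0% is about no effect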); settings: CAR reporter cell line viability counterscreen, qHTS; series mostly up to 40 µM
In short: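 HepG2-CYP2B6-hCAR cells, 2,500/well, were exposed 24 hr at 37C to substances together with 48 uM CITCO (final). Viability was read as CellTiter-Fluor fluorescence (Ex/Em 405/540 nm) after 1 hr.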

[10] = Viability counterscreen for agonist of constitutive androstane receptor (CAR) against the NCATS DSHEA and TCM libraries (AID 1794838; active = well fitted curve in the direction sought with a large enough effect; an effect the other way counts as inactive or inconclusive;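 also: HepG2 cells with CYP2B6 reporter and hCAR plus 0.75 µM PK11195 antagonist; 0% is about no effect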); settings: HepG2 cell viability counterscreen, CAR agonist assay, co-treated with 0.75 µM CAR antagonist; series mostly up to 40 µM
In short: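 HepG2-CYP2B6-hCAR cells (2,500/well) treated 24 h at 37C with compounds plus 0.75 uM PK11195; viability read by CellTiter-Fluor fluorescence, Ex/Em 405/540 nm.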

[11] = target: Nuclear receptor subfamily 1 group I member 3 (Homo sapiens) (UniProt Q14994); test: Primary qHTS for agonist of constitutive androstane receptor (CAR) against the NCATS DSHEA and TCM libraries (AID 1794839; active = well fitted curve in the direction sought with a large enough effect; an effect the other way counts as inactive or inconclusive;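 also: HepG2 cells expressing human CAR with a CYP2B6 reporter plus PK11195 antagonist; 0% is about no effect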); settings: CAR agonist reporter cells, qHTS luminescence, CAR antagonist co-added at 0.75 µM; series mostly up to 40 µM
Sequence of Nuclear receptor subfamily 1 group I member 3 (Homo sapiens) (Q14994 whole entry, looked up): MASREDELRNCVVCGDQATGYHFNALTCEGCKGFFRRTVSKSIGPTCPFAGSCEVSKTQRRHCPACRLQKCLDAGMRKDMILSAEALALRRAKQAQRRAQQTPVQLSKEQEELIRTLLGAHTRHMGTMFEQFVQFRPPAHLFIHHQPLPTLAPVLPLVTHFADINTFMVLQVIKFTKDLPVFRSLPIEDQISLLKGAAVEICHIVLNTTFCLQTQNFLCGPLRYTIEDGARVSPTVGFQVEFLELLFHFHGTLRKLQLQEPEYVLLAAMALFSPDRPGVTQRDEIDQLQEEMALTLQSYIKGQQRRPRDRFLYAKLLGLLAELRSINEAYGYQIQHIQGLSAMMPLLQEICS
In short: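 HepG2-CYP2B6-hCAR cells, 2,500/well, attached 5 h, then dosed with 0.75 µM PK11195 (final) for 24 h at 37 °C. Luciferase luminescence read (ONE-Glo); CellTiter-Fluor viability (Ex/Em 405/540 nm) in same wells; CITCO positive control.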

[12] = HepG2 viability counterscreen (readout 2: ATP content) against the NCATS DSHEA and TCM libraries (AID 1794840; active = well fitted curve in the direction sought with a large enough effect; an effect the other way counts as inactive or inconclusive; also: 0% is about no effect); settings: ATP content luminescence; series mostly up to 27.3 µM
In short: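 HepG2 cells, 1,000/well, attached ~4 h, then exposed ~24 h at 37C to substances. Protease activity read by fluorescence of 25 uM GF-AFC (Ex/Em 380/510 nm) after 30 min; ATP then by CellTiter-Glo luminescence.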

[13] = target: Cytochrome P450 3A4 (Homo sapiens) (UniProt P08684); test: qHTS for inhibitors of CYP3A4 against the NCATS DSHEA and TCM libraries (AID 1919971; active = well fitted curve in the direction sought with a large enough effect; an effect the other way counts as inactive or inconclusive;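 also: % is scaled to controls: 0 for no effect and ±100 for the full control effect; inhibition lowers luminescence from luciferin made by CYP3A4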); settings: recombinant CYP3A4 enzyme activity, luminescence qHTS; series mostly up to 34.1 µM
Sequence of Cytochrome P450 3A4 (Homo sapiens) (P08684 whole entry, looked up): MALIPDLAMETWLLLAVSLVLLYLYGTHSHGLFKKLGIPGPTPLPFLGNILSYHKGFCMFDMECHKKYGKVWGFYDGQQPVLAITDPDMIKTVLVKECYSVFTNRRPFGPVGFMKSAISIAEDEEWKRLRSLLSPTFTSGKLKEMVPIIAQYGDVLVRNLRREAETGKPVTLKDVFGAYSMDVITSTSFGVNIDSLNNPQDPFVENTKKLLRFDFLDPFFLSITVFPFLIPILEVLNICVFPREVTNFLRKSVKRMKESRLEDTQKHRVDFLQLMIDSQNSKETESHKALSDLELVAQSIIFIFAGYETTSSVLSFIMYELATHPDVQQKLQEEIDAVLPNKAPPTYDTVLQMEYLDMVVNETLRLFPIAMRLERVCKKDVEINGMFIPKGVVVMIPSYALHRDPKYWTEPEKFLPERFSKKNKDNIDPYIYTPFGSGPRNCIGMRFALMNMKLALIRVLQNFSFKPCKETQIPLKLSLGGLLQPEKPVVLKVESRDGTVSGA
In short: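 Substances were tested against enzyme with a pro-luciferin substrate; minus-enzyme wells served as background. After NADPH-initiated oxidation (30-45 min, RT), light was generated with P450-Glo reagent.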

[14] = target: Cytochrome P450 2D6 (Homo sapiens) (UniProt P10635); test: qHTS for inhibitors of CYP2D6 against the NCATS DSHEA and TCM libraries (AID 1919972; active = well fitted curve in the direction sought with a large enough effect; an effect the other way counts as inactive or inconclusive; also: % is scaled to controls: 0 for no effect and ±100 for the full control effect); settings: CYP2D6 enzymatic inhibition, luminescence qHTS; series mostly up to 34.1 µM
Sequence of Cytochrome P450 2D6 (Homo sapiens) (P10635 whole entry, looked up): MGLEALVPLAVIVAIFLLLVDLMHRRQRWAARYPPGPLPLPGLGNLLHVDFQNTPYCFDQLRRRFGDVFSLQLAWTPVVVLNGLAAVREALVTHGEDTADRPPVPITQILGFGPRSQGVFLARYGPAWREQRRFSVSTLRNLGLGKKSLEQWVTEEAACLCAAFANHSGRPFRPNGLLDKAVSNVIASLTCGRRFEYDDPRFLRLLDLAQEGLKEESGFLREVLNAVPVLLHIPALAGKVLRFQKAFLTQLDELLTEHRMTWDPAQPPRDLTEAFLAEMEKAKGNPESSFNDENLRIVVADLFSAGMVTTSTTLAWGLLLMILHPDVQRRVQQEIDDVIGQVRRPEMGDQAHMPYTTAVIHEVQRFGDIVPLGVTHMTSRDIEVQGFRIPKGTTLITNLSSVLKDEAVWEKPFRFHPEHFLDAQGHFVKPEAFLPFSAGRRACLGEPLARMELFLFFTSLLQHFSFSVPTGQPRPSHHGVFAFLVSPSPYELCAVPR
In short: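 qHTS, concentration–response format with most substances from 19.5 nM. CYP2D6 + pro-luciferin substrate, 15 min with compound, then 1x NADPH regen, 30–45 min RT dark. Glo detection 30 min, luminescence. Quinidine control.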

[15] = KB-3-1 P-gp reporter qHTS against the NCATS DSHEA and TCM libraries (AID 1919975; active = well fitted curve in the direction sought with a large enough effect; an effect the other way counts as inactive or inconclusive; also: 0% is about no effect); settings: KB-3-1 parental cells, CellTiter-Glo luminescence viability, 72 h; series mostly up to 26.1 µM
In short: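 Parental KB-3-1 cells, 500 cells/well, in DMEM with 10% FBS, exposed 72 h at 37 C to compounds in concentration-response. Viability read by CellTiter-Glo luminescence after 30 min at room temperature.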

[16] = target: Cytochrome P450 1A2 (Homo sapiens) (UniProt P05177); test: qHTS for inhibitors of CYPIA2 against the NCATS DSHEA and TCM libraries (AID 1919976; active = well fitted curve in the direction sought with a large enough effect; an effect the other way counts as inactive or inconclusive; also: % is scaled to controls: 0 for no effect and ±100 for the full control effect); settings: recombinant CYP1A2 enzyme activity, luminescence; series mostly up to 37 µM
In short: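 Luminescence read-out: pro-luciferin converted to D-luciferin by CYP1A2, detected with P450-Glo reagent after 30 min RT. Enzyme plus substrate got compounds for 15 min RT; NADPH regeneration solution (final 1x) started a 30-45 min reaction, light-protected.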

[17] = qHTS Counterscreen for compound interference against the NCATS DSHEA and TCM libraries (AID 1919978; active = well fitted curve in the direction sought with a large enough effect; an effect the other way counts as inactive or inconclusive;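 also: compounds preincubated with 1 µM D-luciferin or buffer before detection reagent; % of control where 0% means no effect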); settings: firefly luciferase detection reagent interference, luminescence
In short: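 Firefly luciferase detection reagent was added after compounds (19.5 nM–39.8 uM final) had been incubated 15 min at room temperature with 1 uM D-luciferin or with 100 mM phosphate buffer alone. Luminescence was read after 30 min at room temperature.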

[18] = Dual reporter qHTS for agonist of Pregnane X Receptor (hPXR) against the NCATS DSHEA and TCM libraries: Fluorescence readout (AID 1920058; active = well fitted curve in the direction sought with a large enough effect; an effect the other way counts as inactive or inconclusive; also: 0% is about no effect); settings: PXR dual reporter cells; series mostly up to 40 µM
In short: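 Fluorescence read-out for cell viability: CellTiter-Fluor, 1 h at 37 °C, Ex/Em 405/540 nm. This followed ~24 h treatment of hPXR-Luc HepG2 cells with substances in agonist mode.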

[19] = target: Nuclear receptor subfamily 1 group I member 2 (Homo sapiens) (UniProt O75469); test: Dual reporter qHTS for agonist of Pregnane X Receptor (hPXR) against the NCATS DSHEA and TCM libraries: Luminescence readout (AID 1920059; active = well fitted curve in the direction sought with a large enough effect; an effect the other way counts as inactive or inconclusive; also: 0% is about no effect); settings: hPXR dual reporter cells, luciferase luminescence agonist; series mostly up to 40 µM
Sequence of Nuclear receptor subfamily 1 group I member 2 (Homo sapiens) (O75469 whole entry, looked up): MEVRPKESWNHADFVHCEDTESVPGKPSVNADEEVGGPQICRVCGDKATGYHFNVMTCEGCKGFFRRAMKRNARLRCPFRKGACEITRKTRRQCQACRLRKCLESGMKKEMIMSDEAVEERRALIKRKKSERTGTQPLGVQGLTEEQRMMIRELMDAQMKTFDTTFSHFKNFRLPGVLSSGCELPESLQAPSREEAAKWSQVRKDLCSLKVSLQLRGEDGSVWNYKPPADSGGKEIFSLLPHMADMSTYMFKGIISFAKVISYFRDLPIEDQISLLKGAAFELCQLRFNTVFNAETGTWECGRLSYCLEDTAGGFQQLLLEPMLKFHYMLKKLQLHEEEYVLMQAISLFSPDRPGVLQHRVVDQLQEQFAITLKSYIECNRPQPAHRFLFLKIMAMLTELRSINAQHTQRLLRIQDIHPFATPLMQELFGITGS
In short: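 hPXR-LucHepG2 cells in phenol red-free DMEM with 5% charcoal-stripped FBS, 2000 cells/well, attached 5 h, then exposed 24 h at 37C to compounds; rifampicin as positive agonist control (2.8 nM–92 uM). Luciferase luminescence read.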

[20] = target: Nuclear receptor subfamily 1 group I member 2 (Homo sapiens) (UniProt O75469); test: Dual reporter qHTS for antagonist of Pregnane X Receptor (hPXR) against the NCATS DSHEA and TCM libraries: Luminescence Readout (AID 1920060; active = well fitted curve in the direction sought with a large enough effect; an effect the other way counts as inactive or inconclusive;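 also: HepG2 cells carrying hPXR luciferase reporter stimulated with rifampicin at 2 µM; 0% is about no effect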); settings: hPXR dual reporter cells, luciferase luminescence, antagonist mode; series mostly up to 40 µM
In short: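 In antagonist mode, 2 uM rifampicin was added to hPXR-Luc HepG2 cells alongside test substances, incubated 24 h at 37 C; luminescence gave reporter activity, and CellTiter-Fluor fluorescence (405/540 nm) gave viability.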

COc1ccc2[nH]cc(CCNc3ncnc4ccc(-c5ccoc5)cc34)c2c1
inactive: Potency [1] > 11.4 µM | activity change, negative = inhibition [3] 0.633% | outcome [4] | Potency [5] > 46 µM | Potency [6] | Potency [7]
active: Potency [2] 0.316 µM

Cn1c(=O)c(-c2ccccc2)nc2cnc(N3CCOCC3)nc21
inactive: Potency [1] > 11.4 µM | outcome [4] | Potency [5] > 46 µM | Potency [7]
active: Potency [2] 2 µM

Cc1noc(C)c1-c1nc(N2CCN(C)CC2)c2ccccc2n1
inactive: Potency [1] > 11.4 µM | activity change, negative = inhibition [3] -5.52% | outcome [4] | Potency [8] > 46 µM | Potency [5] > 46 µM | Potency [6]
active: Potency [2] 0.316 µM

COCCn1c(=O)c(CCc2ccccc2)nc2cnc(N(C)C)nc21
active: Potency [2] 1.26 µM
inactive: Potency [1] > 11.4 µM | activity change, negative = inhibition [3] 3.37% | outcome [4] | Potency [8] > 9.22 µM | Potency [5] > 46 µM | Potency [7]

Cc1nc2cnc(Oc3cccc(Cl)c3)nc2n(Cc2ccc(F)cc2)c1=O
inactive: Potency [1] > 11.4 µM | activity change, negative = inhibition [3] -21.7% | outcome [4] | Potency [8] > 9.22 µM | Potency [5] > 46 µM | Potency [6] | Potency [7]

COc1ccc2[nH]cc(CCNc3cc(-c4ccccc4OC)ncn3)c2c1
inactive: Potency [1] > 11.4 µM | activity change, negative = inhibition [3] -7.55% | outcome [4] | Potency [8] > 46 µM | Potency [6] | Potency [7]
active: Potency [2] 1.58 µM

COc1ccc2[nH]cc(CCNc3ncncc3-c3ccoc3)c2c1
inactive: Potency [1] > 11.4 µM | activity change, negative = inhibition [3] -12% | outcome [4] | Potency [8] > 46 µM | Potency [5] > 46 µM | Potency [6] | Potency [7]

CN(C)c1ccc(-c2nccc(NCc3cccs3)n2)cc1
inactive: outcome [4] | Potency [5] > 46 µM | Potency [6] | Potency [7]
active: Potency [2] 0.398 µM

Cc1cnc(CNc2ncnc3ccc(-c4ccccc4Cl)cc23)cn1
inactive: Potency [1] > 11.4 µM | activity change, negative = inhibition [3] 7.91% | Potency [8] > 46 µM | Potency [5] > 46 µM | Potency [7]
active: Potency [2] 6.31 µM

CC(C)=CCC[C@](C)(O[C@@H]1O[C@H](CO)[C@@H](O)[C@H](O)[C@H]1O)[C@H]1CC[C@]2(C)[C@@H]1[C@H](O)C[C@@H]1[C@@]3(C)CC[C@H](O)C(C)(C)[C@@H]3[C@@H](O[C@@H]3O[C@H](CO)[C@@H](O)[C@H](O)[C@H]3O[C@@H]3O[C@@H](C)[C@H](O)[C@@H](O)[C@H]3O)C[C@]12C
inactive: outcome [9] | outcome [10] | Potency [11] | outcome [12] | Potency [13] | Potency [14] | outcome [15] | Potency [16] | max response [17] 0.587% | outcome [18] | Potency [19] | outcome [20]
